Data on 6 compounds can be found in PubChem BioAssay (NCATS).

Structures are written as SMILES. Inconclusive results are not listed. Values without a mark were called inactive. Calls of active or inactive are those of the source. Unless noted, calls come from the whole dose curve; as a rule, active = well fitted curve in the direction sought with a large enough effect; inconclusive = small, poorly fitted or top-dose-only effect, or another doubt; inactive = no such curve, though single readings can be large; an effect the other way counts as inactive or inconclusive.

In test [1] the target is ATP-dependent 6-phosphofructokinase (Trypanosoma brucei brucei) (UniProt O15648). Kind of test: qHTS Assay to Find Inhibitors of T. brucei phosphofructokinase: hit validation (AID 492961).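 Note: luminescence reports ADP formed as PFK phosphorylates fructose-6-phosphate with ATP; % is set by controls: 0 for no effect and ±100 for the full control effect.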 The procedure, abridged: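 PFK 1.25 nM, F6P 0.5 mM, ATP 0.1 mM, MgCl2 5 mM, 0.1 M TEA pH 8.0, Tween20 0.01%, BSA 0.1%; 45 min RT. ADP-Glo two-step detection, luminescence. qHTS titration; curve fitting with curve-class categorization.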
For orientation: In qHTS, concentration-response curves come from the screen itself.

Test [2] addresses Luciferin 4-monooxygenase (Photinus pyralis) (UniProt P08659). Kind of test: Biochemical firefly luciferase enzyme assay for NPC (AID 624030).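 Note: purified P. pyralis luciferase at 10 nM with luciferin and ATP substrate; 0% = DMSO and -100% = full luciferase inhibition by PTC124 control; nearly all actives have a fitted effect of over 70% in size.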 The gist of the method:
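Counter-screen for direct inhibition of the luciferase enzyme by approved-drug library compounds, run at 10 nM enzyme in 50 mM Tris acetate (final). Luminescence was read within 5 min of enzyme-buffer addition and normalized to PTC124 versus DMSO (0%).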

Test [3] in a line: S16 Schwann cell PMP22 intronic element beta-lactamase assay (AID 624044; calls by dose curve; note: nearly all actives have a fitted effect of over 15% in size; note: potency is the fitted concentration of half-maximal effect;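 for ratio activity, negative = inhibition: 0% = DMSO and -100% = potassium clavulanate positive control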). Conditions: S16 rat Schwann cells, PMP22 element beta-lactamase FRET, 24 h; ratio activity, negative = inhibition: at 38.3 µM (top of the series). The gist of the method:
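Rat S16 Schwann cells with beta-Lac driven by a PMP22 intronic element, compound-treated 24 h at 37 °C. LiveBLAzer FRET B/G read: 460 nm normalized to potassium clavulanate vs DMSO; 535 nm FRET as viability; concentration-effect curves classified.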

Test [4] in a line: qHTS profiling for inhibitors of Plasmodium falciparum proliferation (AID 504749).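 For activity, negative = inhibition: 0% = DMSO vehicle and full inhibition = artemisinin control.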 For all read-outs here: nearly all actives have a fitted effect of over 60% in size. Note: potency is the fitted concentration of half-maximal effect. Particulars: P. falciparum in erythrocytes, SYBR Green DNA, 72 h; for activity, negative = inhibition: at 28.7 µM (top of the series). The gist of the method: (§1)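 P. falciparum-infected erythrocytes (0.3% parasitemia, 2.5% hematocrit final) were exposed to compounds for 72 h at 37 C in 5% CO2, then lysed with SYBR Green buffer overnight at room temperature; parasite DNA fluorescence was normalized to artemisinin and DMSO controls.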

For a further test, the system named is CP185. The test is described as above. Conditions: P. falciparum in erythrocytes, SYBR Green DNA, 72 h; series mostly up to 28.7 µM. The procedure, abridged:
as §1

The test system of the next test is CP192. Described as above. Particulars: P. falciparum in erythrocytes, SYBR Green DNA, 72 h; series mostly up to 28.7 µM. The gist of the method:
as §1

In a further test the test system is CP211. Described as above. Conditions: P. falciparum in erythrocytes, SYBR Green DNA, 72 h; series mostly up to 28.7 µM. The procedure, abridged: as §1
The next test has as its system CP262. The description is as above. Conditions: P. falciparum in erythrocytes, SYBR Green DNA, 72 h; series mostly up to 28.7 µM. The procedure, abridged: as §1
In the next test the test system is CP269. The test is described as above. Conditions: P. falciparum in erythrocytes, SYBR Green DNA, 72 h; series mostly up to 28.7 µM. The procedure, abridged: as §1
The subject of the next test is CP286. Described as above. Conditions: P. falciparum in erythrocytes, SYBR Green DNA, 72 h; series mostly up to 28.7 µM. The gist of the method: as §1
The test system of another test is CP305. The description is as above. Particulars: P. falciparum in erythrocytes, SYBR Green DNA, 72 h; series mostly up to 28.7 µM. The procedure, abridged:
as §1

A further test relates to FAB9. The test is described as above. Particulars: P. falciparum in erythrocytes, SYBR Green DNA, 72 h; series mostly up to 28.7 µM. The procedure, abridged:
as §1

The test system of the next test is JCK. The description is as above. Particulars: P. falciparum in erythrocytes, SYBR Green DNA, 72 h; series mostly up to 28.7 µM. The procedure, abridged:
as §1

The next test relates to N140. Described as above. Conditions: P. falciparum in erythrocytes, SYBR Green DNA, 72 h; series mostly up to 28.7 µM. The procedure, abridged: as §1
The subject of another test is PC49. Described as above. Particulars: P. falciparum in erythrocytes, SYBR Green DNA, 72 h; series mostly up to 28.7 µM. The gist of the method: as §1
Another test concerns CP238. The test is described as above. Particulars: P. falciparum in erythrocytes, SYBR Green DNA, 72 h; series mostly up to 28.7 µM. The gist of the method: as §1
The test system of a further test is CP315. The description is as above. Particulars: P. falciparum in erythrocytes, SYBR Green DNA, 72 h; series mostly up to 28.7 µM. The procedure, abridged: as §1
For a further test, the system named is CP325. The test is described as above. Conditions: P. falciparum in erythrocytes, SYBR Green DNA, 72 h; series mostly up to 28.7 µM. The gist of the method: as §1
A further test relates to Dd2. The test is described as above. Particulars: P. falciparum in erythrocytes, SYBR Green DNA, 72 h; series mostly up to 28.7 µM. The gist of the method: as §1
In another test the test system is HB3. The test is described as above. Conditions: P. falciparum in erythrocytes, SYBR Green DNA, 72 h; series mostly up to 28.7 µM. The gist of the method:
as §1

ATP-dependent 6-phosphofructokinase (Trypanosoma brucei brucei), sequence (O15648 whole entry, looked up): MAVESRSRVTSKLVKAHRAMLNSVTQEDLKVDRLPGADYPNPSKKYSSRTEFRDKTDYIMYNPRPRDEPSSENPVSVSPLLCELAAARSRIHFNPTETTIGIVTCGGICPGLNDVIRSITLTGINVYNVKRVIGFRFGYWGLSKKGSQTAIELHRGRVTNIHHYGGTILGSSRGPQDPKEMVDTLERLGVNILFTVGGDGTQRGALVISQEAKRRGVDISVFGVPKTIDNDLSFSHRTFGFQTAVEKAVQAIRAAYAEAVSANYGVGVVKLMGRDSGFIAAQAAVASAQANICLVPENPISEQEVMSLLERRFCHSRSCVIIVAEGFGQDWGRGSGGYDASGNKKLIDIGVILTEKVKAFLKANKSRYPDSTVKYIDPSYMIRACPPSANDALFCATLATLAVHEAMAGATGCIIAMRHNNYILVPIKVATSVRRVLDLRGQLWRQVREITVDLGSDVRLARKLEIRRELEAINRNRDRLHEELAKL
Luciferin 4-monooxygenase (Photinus pyralis), sequence (P08659 whole entry, looked up): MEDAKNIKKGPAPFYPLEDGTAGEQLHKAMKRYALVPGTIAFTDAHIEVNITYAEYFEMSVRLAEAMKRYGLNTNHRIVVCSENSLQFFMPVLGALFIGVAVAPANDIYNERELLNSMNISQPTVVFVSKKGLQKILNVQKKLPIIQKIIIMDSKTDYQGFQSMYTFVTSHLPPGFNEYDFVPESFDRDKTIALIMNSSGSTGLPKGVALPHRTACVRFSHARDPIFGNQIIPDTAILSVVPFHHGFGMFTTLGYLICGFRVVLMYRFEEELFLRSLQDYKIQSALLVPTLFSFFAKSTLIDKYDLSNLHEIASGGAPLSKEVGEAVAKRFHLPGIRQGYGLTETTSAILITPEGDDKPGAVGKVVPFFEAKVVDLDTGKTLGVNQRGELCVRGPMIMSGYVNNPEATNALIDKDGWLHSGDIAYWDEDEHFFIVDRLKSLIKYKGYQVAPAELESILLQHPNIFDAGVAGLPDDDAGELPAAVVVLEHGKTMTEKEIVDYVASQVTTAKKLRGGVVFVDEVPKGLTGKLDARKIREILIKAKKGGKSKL

For the compound `C[N+]12CCCC[C@@H]1CCC(=C(c1cccs1)c1cccs1)C2` (some centres undefined), the Potency entry (in test [1]; in [2]; in test [3]; with CP262) was “inactive” each time. Moreover, the Potency in [4] (parasite line A) was 10 µM (active); in [4] (parasite line B), 12.6 µM (active); with CP185 it was 8.91 µM (active); in the test with CP192 it was 10.7 µM (active); with CP211, 13.5 µM (active); in the test on CP269, 13.5 µM (active). In addition, the Potency was 6.31 µM (active) in the test with CP286; 10.7 µM (active) with CP305; 11.2 µM (active) in the test with FAB9; 10 µM (active) in the test on JCK; 12.6 µM (active) in the test on N140; 10 µM (active) in the test on PC49.
In the case of `C=C1NC(=O)c2cc(CN(C)c3ccc(C(=O)N[C@@H](CCC(=O)O)C(=O)O)s3)ccc2N1`, the Potency result (in [1]; in [2]; in the test with CP185; with CP192; in the test with CP211; in the test with CP238) was “inactive” each time. The Potency entry in the test with CP262, in the test with CP269, in the test with CP286, with CP305, in the test on CP315 and with CP325 was “inactive” in each case. In addition, the Potency entry in the test with Dd2, in the test with FAB9, in the test with HB3, with JCK, in the test on N140 and in the test on PC49 was “inactive” throughout. The Potency in [3] is 0.0079 µM (active). Also, the activity, negative = inhibition was 2.89% in test [4] (parasite line A) and 4.82% in test [4] (parasite line B).
Turning to `COc1ccc2cc1Oc1cc3c(cc1OC)CC[N+](C)(C)C3Cc1ccc(cc1)Oc1c(OC)c(OC)cc3c1C(C2)[N+](C)(C)CC3` (centres undefined), the Potency entry (in test [1]; in test [2]; in test [3]; in the test on CP185; in the test on CP192; in the test with CP211) was “inactive” each time. Moreover, the Potency entry in the test on CP238, in the test with CP262, with CP269, with CP286, in the test with CP305 and with CP315 was “inactive” in each case. The Potency entry in the test with CP325, in the test with Dd2, in the test with FAB9, with HB3, with JCK and with N140 was “inactive” each time. Further, the Potency entry in the test with PC49 is “inactive”. Besides, the activity, negative = inhibition in test [4] (parasite line A) is 13.3%; in [4] (parasite line B), 0.155%.
Turning to `Clc1ccc(CS[C@@H](Cn2ccnc2)c2ccc(Cl)cc2Cl)cc1`, the Potency result in test [1], in [2] and in [3] was “inactive” throughout. Moreover, the Potency in test [4] (parasite line A) is 3.16 µM (active); in test [4] (parasite line B) it was 2.24 µM (active); in the test with CP185 it was 3.98 µM (active); with CP269 it was 6.42 µM (active); in the test on CP286 it was 3.55 µM (active); with Dd2 it was 4.47 µM (active). Further, the Potency was 3.98 µM (active) in the test with HB3 and 1.41 µM (active) in the test on N140.
Regarding `CC(=O)OC1C([N+]2(C)CCCCC2)C[C@H]2C3CC[C@H]4C[C@H](OC(C)=O)C([N+]5(C)CCCCC5)CC4(C)C3CCC12C` (some centres undefined), the Potency entry (in test [1]; in [2]; in test [3]; in the test on CP185; with CP238; in the test with CP262) was “inactive” throughout. Further, the Potency entry in the test on CP286, in the test on Dd2, in the test on FAB9, in the test on HB3, in the test on JCK and with N140 was “inactive” in each case. In addition, the Potency result in the test on PC49 was “inactive”. Moreover, the activity, negative = inhibition in [4] (parasite line A) was -25%; in [4] (parasite line B), 8.8%.
`C[C@@H]1CC2C3CCC4=CC(=O)C=C[C@]4(C)[C@@]3(F)[C@@H](O)C[C@]2(C)[C@@]1(O)C(=O)COC(=O)c1cccc(S(=O)(=O)O)c1` (some centres undefined): the Potency entry (in [1]; in test [2]; in the test with CP185; in the test on CP192; in the test on CP211; in the test with CP238) was “inactive” throughout. The Potency entry with CP262, in the test on CP269, in the test on CP286, in the test on CP305, in the test on CP315 and with CP325 was “inactive” in each case. In addition, the Potency result in the test with Dd2, in the test on FAB9, in the test with HB3, with JCK, with N140 and in the test with PC49 was “inactive” throughout. Further, the figures for the activity, negative = inhibition in test [4] (parasite line A) and in test [4] (parasite line B) were 4.33% and -2.2%, respectively.
